Drawing on ChEMBL document CHEMBL1157539, “Thousands of chemical starting points for antimalarial lead identification” (Nature, 2010), this text covers Inhibition for 58 compounds.

SMILES strings stand for the structures.

Assay type in all cases: functional
In assay [1] the test system is Plasmodium falciparum. As to the kind of experiment: GSK_TCMDC: Inhibition of Plasmodium falciparum 3D7 in whole red blood cells, using parasite LDH activity as an index of growth. Test compounds present at 2uM.
The test system of assay [2] is Plasmodium falciparum. As to the kind of experiment: GSK_TCMDC: Inhibition of Plasmodium falciparum Dd2 in whole red blood cells, using parasite LDH activity as an index of growth. Test compounds present at 2uM.
The next assay relates to HepG2. Nature of the assay: GSK_TCMDC: Percent inhibition of human HepG2 cell line. Test compounds present at 10uM.

For orientation: Inhibition means the share of the control response that was lost under treatment. A higher Inhibition goes with strong suppression. `CN(C(=O)Cc1ccc(Cl)c(Cl)c1)C1CCN(CCCCCNC(=O)/C=C/c2ccc(Cl)c(Cl)c2)CC1`: the Inhibition in the assay with Plasmodium falciparum [1] is 84%; in the assay with Plasmodium falciparum [2], 13%; in the assay on HepG2 it was 87%.
Taken in the same sequence, the figures for `CN1CCN(CCCSc2ccc3c(c2)ncn3-c2cc(OCc3ccccc3C(F)(F)F)c(C(N)=O)s2)CC1.O=CO` were 100%, 86% and 28%.
In the same order, the values of `O=C(Cc1c[nH]cn1)Nc1cccc(-c2cccc(-c3nc4cc(F)ccc4[nH]3)c2)c1` are 100%, 97% and 21%.
As to `CCN(CCCN1CCCCC1)c1cc(C)nc(Nc2ccc(Cl)cc2)n1.Cl`, the Inhibition in the assay with Plasmodium falciparum [1] was 100%; in the assay on Plasmodium falciparum [2] it was 82%; in the assay on HepG2, 23%.
Taken in the same sequence, the figures for `COc1ccc(OC)c(NC(=O)C2c3ccccc3C(=O)N(CC(C)C)C2c2cccs2)c1` (centres undefined) were 100%, 66% and 9%.
Taken in the same sequence, the figures for `CCN1CCN(Cc2ccc(-c3ccc(NS(=O)(=O)c4cccc5cccnc45)cc3)cc2)CC1.O=C(O)C(F)(F)F` were 90%, 42% and 29%.
In the same order, the values of `CC(C)C1C(O)=C(c2ccc3ccccc3c2)C(=O)N1CC1CCCCC1` (centres undefined) are 84%, 43% and 11%.
With `O=C(OCc1ccccc1)N1CCc2c([nH]c3ccccc23)C1CCC(F)(F)F` (centres undefined), the Inhibition in the assay on Plasmodium falciparum [1] turned out to be 94%; with Plasmodium falciparum [2], 81%; in the assay on HepG2, 0%.
In the same order, the values of `CCCCCn1c(Sc2ccc(C#N)c([N+](=O)[O-])c2)nnc1-c1ccc(Cl)cc1` are 88%, 29% and 18%.
In the same order, the values of `COc1ccc2nccc([C@@H](O)CN3CCC(NCc4cc5c(Cl)cc(Cl)cc5[nH]4)CC3)c2c1.O=C(O)C(=O)O` are 100%, 86% and 93%.
Regarding `Cc1ccoc1C(=O)Nc1cccc(-c2cccc(-c3nc4cccc(C)c4[nH]3)c2)c1`, the Inhibition with Plasmodium falciparum [1] is 100%; in the assay with Plasmodium falciparum [2], 79%; in the assay on HepG2, 17%.
Taken in the same sequence, the figures for `O=C(CNC1CCCCC1)Nc1cccc(C(=O)Nc2cccc(C(F)(F)F)c2)c1.O=C(O)C(=O)O` were 93%, 80% and 17%.
Taken in the same sequence, the figures for `Cc1cc(N[C@@H](CC(C)C)C(=O)NCCOc2ccccc2)nc(NCCOc2ccccc2)n1.O=C(O)C(F)(F)F` were 89%, 6% and 0%.
As to `Cn1cnc(CCNC(=O)c2cccc(-c3ccc(-c4nc5cc(F)ccc5[nH]4)cc3)c2)c1`, the Inhibition is listed as 88% in the assay with Plasmodium falciparum [1], 5% with Plasmodium falciparum [2] and 26% in the assay with HepG2.
Taken in the same sequence, the figures for `Cc1cc(N2CCCC2)nc(Nc2ccc(NC(=O)c3ccccc3F)cc2)n1` were 98%, 44% and 36%.
Taken in the same sequence, the figures for `CCC1CN(S(=O)(=O)c2ccc3c(c2)NC(=O)CC(=O)N3)c2cc(Cl)ccc2O1` (centres undefined) were 99%, 65% and 0%.
Taken in the same sequence, the figures for `O=C1NC(c2ccc(N3CCCCCC3)cc2)Nc2ccccc21` (centres undefined) were 96%, 96% and 19%.
With `COc1ccc(-c2ccc(CN(C)C3CCC(NC(=O)c4cc5ccccc5[nH]4)CC3)cc2)cn1` (centres undefined), the Inhibition in the assay on Plasmodium falciparum [1] was found to be 88%; in the assay on Plasmodium falciparum [2], 2%; in the assay on HepG2 it was 31%.
In the same order, the values of `Cl.Oc1cc(-c2nc(-c3ccccc3)[nH]c2-c2ccncc2)ccc1Cl` are 96%, 91% and 64%.
Taken in the same sequence, the figures for `O=C(NCC(NCCCNc1cc(=O)c2ccccc2[nH]1)c1cc(Br)cc(Br)c1)C1=CCCC1` (centres undefined) were 96%, 48% and 0%.
In the same order, the values of `CCC(C)NCC(O)(c1ccc(Cl)cc1)c1ccc(Cl)cc1` (centres undefined) are 95%, 76% and 5%.
With `CN(C)CCOc1cc(NC(=O)Nc2cccc([N+](=O)[O-])c2)ccc1I`, the Inhibition with Plasmodium falciparum [1] is 100%; in the assay on Plasmodium falciparum [2], 51%; in the assay with HepG2, 8%.
Taken in the same sequence, the figures for `COc1ccc2nc(C)cc(N/N=C/c3ccccc3[N+](=O)[O-])c2c1` were 100%, 99% and 2%.
With `Cc1ccc(NC(=O)c2cccc(CN3CCCN(CC4CCCCC4)CC3)c2)cc1F.O=C(O)C(F)(F)F`, the Inhibition with Plasmodium falciparum [1] was found to be 85%; in the assay with Plasmodium falciparum [2], 42%; with HepG2, 22%.
In the same order, the values of `Cc1ccc(NC(=O)NC2CCN(CCC(NC(=O)Cc3ccccc3)c3ccc(Cl)c(Cl)c3)CC2)cc1` (centres undefined) are 100%, 2% and 16%.
As to `CCn1ccc2c(N3CCCC3=O)cc(C(=O)N[C@@H](Cc3ccccc3)[C@H](O)CNC3CCCCC3)cc21`, the Inhibition in the assay on Plasmodium falciparum [1] was 99%; in the assay with Plasmodium falciparum [2], 98%; in the assay with HepG2, 12%.
In the same order, the values of `COc1ccccc1CCNc1ncc(F)c(N[C@@H](Cc2ccccc2)C(=O)NCCc2ccccc2)n1.O=C(O)C(F)(F)F` are 90%, 83% and 7%.
In the same order, the values of `Cc1cc(N[C@@H](Cc2ccccc2)C(=O)NCc2cccc(F)c2)nc(NCCc2ccc(F)cc2)n1.O=C(O)C(F)(F)F` are 99%, 69% and 0%.
In the same order, the values of `CC(C)c1ccc(CN2CCC(NC(=O)c3ccc(-c4cccc(F)c4)s3)CC2)cc1.O=C(O)C(F)(F)F` are 83%, 12% and 47%.
Regarding `COc1ccc(C2c3cc(OC)c(OC)cc3C(=NO)C2C)cc1OC` (centres undefined), the Inhibition in the assay with Plasmodium falciparum [1] is 90%; with Plasmodium falciparum [2] it was 6%; with HepG2, 20%.
Taken in the same sequence, the figures for `CCCN1CCC(NCc2cn(C)nc2-c2ccc(Oc3ccccc3)cc2)CC1` were 88%, 44% and 34%.
Taken in the same sequence, the figures for `Cc1cc(Nc2ccc3c(c2)CCC3)n2ncnc2n1` were 86%, 48% and 4%.
Taken in the same sequence, the figures for `CC(C)COc1ccc(Cl)cc1Cc1ccc(-c2nc3cc(N4CCN(C)CC4)ccc3[nH]2)o1.Cl` were 100%, 41% and 6%.
Regarding `Cc1[nH]c(-c2ccc(F)cc2)cc1C(=O)NC1CCN(Cc2ccccc2)CC1`, the figures for the Inhibition in the assay with Plasmodium falciparum [1], in the assay with Plasmodium falciparum [2] and in the assay on HepG2 were 84%, 9% and 6%, respectively.
Taken in the same sequence, the figures for `Cc1cc(C)cc(Oc2c(C(F)(F)F)oc3c(CN4CC(C)OC(C)C4)c(O)ccc3c2=O)c1` (centres undefined) were 89%, 54% and 5%.
Taken in the same sequence, the figures for `CCC(=O)N(c1ccccc1)C1CCN(CCCC(NC(=O)Nc2cc(C(F)(F)F)cc(C(F)(F)F)c2)c2ccc(Cl)c(Cl)c2)CC1` (centres undefined) were 99%, 18% and 29%.
In the same order, the values of `O=C(NCCN1CCC(c2ncc(-c3ccccc3)o2)CC1)c1ccc(NC(=O)c2ccc(Cl)cc2)cc1` are 100%, 80% and 32%.
Take `CN(c1ccc2c(c1)nc(NC(=O)C1(c3cc(F)ccc3F)CC1)n2C)c1ccnc(Nc2cccc(CS(C)(=O)=O)c2)n1.O=C(O)C(F)(F)F`: the Inhibition in the assay on Plasmodium falciparum [1] worked out at 89%; in the assay with Plasmodium falciparum [2], 46%; with HepG2 it was 42%.
In the same order, the values of `O=C(Nc1cccc(C(F)(F)F)c1)c1ccc(S(=O)(=O)NCC2CCN(CC3CCCCC3)CC2)cc1.O=C(O)C(F)(F)F` are 100%, 49% and 24%.
Taken in the same sequence, the figures for `O=C(Nc1ccc2c(c1)CCCN2S(=O)(=O)c1cccs1)c1cc([N+](=O)[O-])ccc1Cl` were 93%, 95% and 29%.
Regarding `Cl.N=C(N)NN=Cc1c2ccc(Cl)cc2c(Cl)c2ccc(Cl)cc12`, the values for the Inhibition with Plasmodium falciparum [1], in the assay with Plasmodium falciparum [2] and in the assay on HepG2 were 100%, 90% and 28%, respectively.
In the same order, the values of `COC[C@H]1CCCN1Cc1ccc(-c2ccc(-c3nc4ccccc4[nH]3)s2)cc1` are 95%, 58% and 18%.
Taken in the same sequence, the figures for `CCOC(=O)c1nc(-c2ccc(-c3ccccc3)cc2)[nH]c1N.Cl` were 98%, 2% and 0%.
Taken in the same sequence, the figures for `CCNc1cc(C(=O)N[C@@H](Cc2ccccc2)[C@H](O)CNC(C)(C)Cc2cccc(Cl)c2)cc(N2CCCCS2(=O)=O)c1.Cl` were 97%, 74% and 17%.
In the case of `CC(C)(C)C1CCc2onc(C(=O)Nc3cc(Cl)ccc3O)c2C1` (centres undefined), the values for the Inhibition in the assay on Plasmodium falciparum [1], in the assay on Plasmodium falciparum [2] and in the assay on HepG2 were 98%, 82% and 5%, respectively.
In the same order, the values of `Cc1c(Cc2ccccc2)c(=O)oc2c(C)c3c(cc12)CN(CC(C)c1ccccc1)CO3` (centres undefined) are 98%, 98% and 1%.
In the same order, the values of `CO/C(=C/C=C/c1cc2cc(Cl)c(Cl)cc2[nH]1)C(=O)NC1CC(C)(C)N(C)C(C)(C)C1` are 99%, 85% and 58%.
Taken in the same sequence, the figures for `Cc1cccc2nc(-c3ccc(-c4ccc(CNCc5ccccc5)cc4)s3)[nH]c12.O=C(O)C(F)(F)F` were 100%, 87% and 22%.
Turning to `COc1cc(OC)c(NC(=O)C2c3ccccc3C(=O)N(C)C2c2cccs2)cc1Cl` (centres undefined), the Inhibition in the assay on Plasmodium falciparum [1] is 99%; in the assay on Plasmodium falciparum [2] it was 52%; with HepG2 it was 4%.
In the same order, the values of `CC(C)(C)c1cc2cc(Nc3ccnc4cc(-c5nccs5)ccc34)ccc2[nH]1.Cl` are 100%, 97% and 5%.
Taken in the same sequence, the figures for `COc1ccc(C2CCN(CCCCNC(=O)c3ccc(NC(=O)c4ccc(Cl)cc4)cc3)CC2)cc1Cl` were 97%, 75% and 28%.
In the same order, the values of `COc1ccccc1OCCN(CC(O)COc1cccc2[nH]c3ccccc3c12)CC(O)COc1cccc2[nH]c3ccccc3c12` (centres undefined) are 97%, 96% and 16%.
For `CC(C)CC1c2[nH]c3ccccc3c(=O)c2CN1C(=O)OC(C)(C)C` (centres undefined), the results for the Inhibition in the assay on Plasmodium falciparum [1], in the assay on Plasmodium falciparum [2] and with HepG2 were 97%, 96% and 2%, respectively.
Turning to `O=C(Nc1ccc(-c2ccccc2)cc1)Nc1cccc(Cn2ncc(N3CCNCC3)c(Cl)c2=O)c1.O=C(O)C(F)(F)F`, the Inhibition was found to be 100% with Plasmodium falciparum [1], 59% in the assay on Plasmodium falciparum [2] and 30% in the assay on HepG2.
Taken in the same sequence, the figures for `CCCCCCCCCCS(=O)(=O)N[C@H](COCc1cccc(Oc2ccccc2)c1)COP(=O)([O-])OC.[Li+]` were 87%, 0% and 0%.
For the compound `Cc1cc2[nH]c(-c3ccc(C(=O)NCCCN4CCN(c5cccc(Cl)c5)CC4)cc3)nc2cc1Cl`, the Inhibition in the assay with Plasmodium falciparum [1] amounted to 98%; in the assay with Plasmodium falciparum [2], 73%; in the assay with HepG2 it was 1%.
Taken in the same sequence, the figures for `C=CCc1cc(Br)ccc1OCCCOc1c(C)nc(N)nc1N.Cl` were 94%, 96% and 56%.
Consider `CCN1CCC(N(Cc2ccc(-c3ccc(C(F)(F)F)cc3)cc2)C(=O)Cn2c(CCc3cccc(F)c3F)cc(=O)c3ccccc32)CC1.O=C(O)C(O)C(O)C(=O)O`, for which the Inhibition with Plasmodium falciparum [1] stood at 94%; in the assay on Plasmodium falciparum [2], 94%; with HepG2, 100%.
